Test: TLR3 IRF3 reporter activation blockers – cell-based, poly I:C stimulus, luciferase, 10K MLSCN set, primary screen (AID 602277)
Details: HEK293-TLR3 RL24 IRF3 luciferase reporter, at 10 µM, hits give high values;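 active = inhibition of the reporter signal at or above 50%; inactive = inhibition below 50%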

inhibition, inactive:
COc1cc2[nH]c(=O)n(CCC(=O)N3CCc4ccccc4C3)c(=O)c2cc1OC -15.8%
CS(=O)(=O)N(CC(=O)NC1CC1)c1cccc(F)c1 14.7%
O=C(NCc1ccco1)C1CCN(S(=O)(=O)N2CCC3(CC2)OCCO3)CC1 6.88%
CC(=O)Nc1ccc(S(=O)(=O)N2CCN(C(C)CCc3ccccc3)CC2)cc1 (stereo not drawn) 20.1%
CCCn1c(SCC(=O)N2CCCc3ccccc32)nnc1-c1ccccn1 20%
CCNS(=O)(=O)c1ccc(S(=O)(=O)N(Cc2ccccn2)C2CCCCC2)cc1 40.2%
COc1ccc(-c2nnc(SCC#N)o2)cc1 -31.5%
O=S(=O)(c1ccc2c(c1)nc1n2CCC1)N1CCOCC1 13.8%
COCc1cc(C)nc(SCC(=O)Nc2cccc(C)c2C)c1C#N 38.1%
O=C(CSc1nnc(-c2ccccc2Cl)n1Cc1ccco1)Nc1ccc2c(c1)OCCO2 18.1%
CCOC(=O)CSc1nnc(CNC(=O)c2ccc(S(=O)(=O)N3CCCC3)cc2)n1C 18.7%
C=C(c1cccc2ccccc12)P(=O)(O)O 22.1%
CN=C1CC(C)(C)CC(=O)/C1=C(/O)CCC(=O)NC 15.4%
CC(C(=O)c1ccccc1)n1cnc2ccccc2c1=O (stereo not drawn) 10.7%
CN(C)C(=O)CSc1nnc([C@H](Cc2c[nH]c3ccccc23)NC(=O)OC(C)(C)C)o1 23.4%
CCOC(=O)NC(=O)CSc1nnc(C)s1 17.5%
CCOc1nc2ccccc2nc1NS(=O)(=O)c1ccccc1 20%
O=C(O)C1CC(=O)N(Cc2ccccc2)C1 (stereo not drawn) 17%
CCOC(=O)C1=C(Cn2cnc3ccccc32)NC(=O)NC1c1cc(C)ccc1C (stereo not drawn) 19%
CCOC(=O)C1CCCN(C(=O)c2cc3c(C)nc4ccccc4c3o2)C1 (stereo not drawn) 5.32%
CCCC1CC(C)(C(=O)Cn2[nH]c(=O)ccc2=O)OC1=O (stereo not drawn) 25.6%
CCOc1cc(N2CCOCC2)c(OCC)cc1NC(=O)COC(=O)CCc1c[nH]c2ccccc12 20.2%
CC12CN3CC(C)(CN(C1)C3c1ccc(Br)cc1)C2 (stereo not drawn) 13.4%

— PubChem BioAssay
